Records with an inconclusive call do not appear. Active and inactive are the calls of the source. The call rests on the fitted dose curve; in most records, active means well fitted activation curve with a large enough effect in the signal ratio in the repeat runs (not every such curve was filed as active); inconclusive means weak or mixed curves; inactive means flat fitted curve, though single readings scatter; the % refers to the signal ratio.

Experimental findings from PubChem BioAssay (Tox21) are described below.
On the % scale 0 is the no-effect control and ±100 the full control effect.

The nature of the assay: qHTS assay to identify small molecule agonists of the hypoxia (HIF-1) signaling pathway (AID 1224846). As to conditions: HRE-bla ME-180 cells, beta-lactamase ratio, 17 h; series mostly up to 76.8 µM. The text has this: U.S. Tox21 Program National Center for Advancing Translational Sciences [NCATS] NIH Chemical Genomics Center [NCGC] U.S. Environmental Protection Agency [EPA] National Institutes of Environmental Health Sciences [NIEHS] National Toxicology Program [NTP] U.S. Food and Drug Administration [FDA] Tox21 Assay Overview: Hypoxia-inducible factor-1 (HIF-1) is the major hypoxia-regulated transcription factor that controls cellular responses to low oxygen concentration. HIF-1 is composed of two subunits: hypoxia responsive HIF-1-alpha and constitutively expressed HIF-1-beta, which is also known as aryl hydrocarbon receptor nuclear translocator. During hypoxic conditions, HIF-1-alpha heterodimerizes with HIF-1-beta and translocates into the nucleus where the HIF-1 complex binds to the hypoxia-response element (HRE) and activates expression of target genes such as VEGF (vascular endothelial growth factor). The HIF-1 pathway is essential to normal growth and development, and is involved in the pathophysiology of cancer, inflammation, and ischemia. Using a beta-lactamase reporter-gene under control of the hypoxia response element, a cell-based assay [CellSensor(TM) HRE-bla ME-180 from Life Technologies, Carlsbad, CA] was used to measure hypoxia-induced signaling. Tox21 10K library compounds were measured for their ability to induce the reporter gene activity.
Tox21 Assay Protocol Summary: HRE-bla ME-180 cells were dispensed at 2,000 cells per well in 6 uL of assay medium containing 0.5% dialyzed FBS into black wall/clear-bottom 1536-well plates using a Multidrop Combi (Thermo Scientific, Waltham, MA) dispenser. After the assay plates were incubated at 37C and 5% CO2 for 5 hrs, 23 nL of compounds dissolved in DMSO, positive controls or DMSO only was transferred to each well of the assay plate using a Pintool station (Kalypsys, San Diego, CA). The assay plates were incubated at 37C and 5% CO2 for 17 hrs. One uL of LiveBLAzerTM B/G FRET substrate (CCF4-AM) (Life Technologies) was added to each well using a Flying Reagent Dispenser (Aurora Discovery, San Diego, CA).
For orientation: Quantitative high-throughput screening tests each substance at several concentrations.
Consider `CCCCCC(CO)CCC` (stereo not given), for which the outcome was inactive.
Same read-out and setting: in the case of `CC(C)(C)c1cc(O)c(C(C)(C)C)cc1O` it was “inactive”.
For the compound `O=C(CCN1CCN2CCCC2C1)N1c2ccccc2Sc2ccc(Cl)cc21` (stereo not given), the activation was -0.917% [at 15.8 µM] (inactive).
Regarding `CC(C)(C)C1CCCCC1O` (stereo not given), the result was inactive.
Still for that read-out and setting: the same measure for `C1=Cc2ccccc2C1`: “inactive”; for `CC(C)NCC(O)c1cc(O)cc(O)c1` (stereo not given): “inactive”.
The same measure, in the same setting: in the case of `CC[C@@H]1C[C@H](N(Cc2cc(C(F)(F)F)cc(C(F)(F)F)c2)C(C)=O)c2cc(C(F)(F)F)ccc2N1C(=O)OC(C)C` it was “inactive”; in that of `c1ccc(CNCc2ccccc2)cc1`, “inactive”.
Still for that read-out and setting: in the case of `CC(C)c1cccc(C(C)C)c1NC(=O)NS(=O)(=O)c1cc(C(C)(C)O)co1` it was “inactive”; in that of `CN1CCC(OC(c2ccccc2)c2ccccc2)CC1`, “inactive”.
For the compound `CCCCCCCCCCCCCCCBr`, the result was inactive.
On the same count and under the same terms, the same measure for `NC1CCN(c2nc3c(cc2F)c(=O)c(C(=O)O)cn3-c2ccc(F)cc2F)C1` (stereo not given): “inactive”.
As to `O=C1CCCCCO1`, the result was inactive.
The same measure, in the same setting: the same measure for `O=C(Cl)c1ccc([N+](=O)[O-])cc1`: “inactive”.
`CCCC(C)C`: the result was inactive.
Same read-out and setting: in the case of `CC(=O)NCCCS(=O)(=O)O` it was “inactive”; in that of `CC(=O)[C@@]1(O)CC[C@H]2[C@@H]3C[C@H](C)C4=CC(=O)CC[C@]4(C)[C@H]3CC[C@@]21C`, “inactive”.
Still for that read-out and setting: the same measure for `CC(C)(C)c1ccc(OCC2CO2)cc1` (stereo not given): “inactive”.
As for `CCN(CC)CCNC(C(=O)OCCC(C)C)c1ccccc1` (stereo not given), the outcome was inactive.
Still for that read-out and setting: in the case of `CN(C)CCCNCCCN` it was “inactive”; in that of `OCCC1CCCCN1` (stereo not given), “inactive”.
As for `CC(=O)SCc1ccco1`, the outcome was inactive.
On the same count and under the same terms, the same measure for `N[C@H]1C(O)O[C@H](CO)[C@H](O)[C@@H]1O` (stereo not given in full): “inactive”; for `O=C(O)C1CCC(C(=O)O)CC1` (stereo not given): “inactive”; for `NC(=S)N/N=C/c1cccnc1`: “inactive”.
Regarding `C=CC[N+]1([C@H]2C[C@H]3[C@@H]4CC[C@H]5C[C@H](OC(C)=O)[C@@H](N6CCCCC6)C[C@]5(C)[C@H]4CC[C@]3(C)[C@H]2OC(=O)CC)CCCCC1`, the result was inactive.
Same read-out and setting: the same measure for `CC(O)C1CCCCC1` (stereo not given): “inactive”.
As to `Cc1ncsc1CCO`, the outcome was inactive.
The same measure, in the same setting: in the case of `CCCCCOC(=O)COc1cc(N2C(=O)C3=C(CCCC3)C2=O)c(F)cc1Cl` it was “inactive”.
Same read-out and setting: in the case of `Cc1ccc(O)c([C@H](CCN(C(C)C)C(C)C)c2ccccc2)c1` it was “inactive”; in that of `Cl/C(=C\n1cncn1)c1ccc(Cl)cc1Cl`, “inactive”; in that of `Nc1nc(CC(=O)O)cs1`, “inactive”.
The same measure, in the same setting: in the case of `CCOc1nc2cccc(C(=O)O)c2n1Cc1ccc(-c2ccccc2-c2nn[nH]n2)cc1` it was “inactive”.
With `CCN(CCO)CCCC(C)Nc1ccnc2cc(Cl)ccc12` (stereo not given), the activation is 0.22% [at 7.01 µM] (inactive).
For `CCN(CC)C(C)=O`, the outcome was inactive.
For the compound `O=[N+]([O-])c1cccc(Cl)c1Cl`, the outcome was inactive.
For `C=CC(C)(CCC=C(C)C)OC(=O)c1ccccc1` (stereo not given), the outcome was inactive.
On the same count and under the same terms, in the case of `CCN1CCC[C@H]1CNC(=O)c1c(OC)ccc(Br)c1OC` it was “inactive”; in that of `CCCCOc1ccc(CC(=O)NO)cc1`, “inactive”.
Same read-out and setting: in the case of `CCCCC(CC)(CO)CO` it was “inactive”.
